Some test systems named below: PKMYT1; PKN1; PKN2; PLK1; PLK2; PLK3; PLK4; PRKCD; PRKCE; PRKCH; PRKCI; PRKCQ; PRKD1; PRKD2; PRKD3; PRKG1; PRKG2; PRKX; PRP4.
What all share (conditions): concentration: 1 μM, replicates: in singlicate; n = 1
In the next test the test system is T1, PRKR.
T1 construct: gene EIF2AK2

SMILES strings stand for the structures.
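Note: KINOMEscan kinase panel screen.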

For the compound `CC(C)Oc1ccc2c(-c3ccnc(Nc4ccc(N5CCN(C)CC5)cc4)n3)cnn2n1` [GW696155], the “%Inh” value in the test with PKMYT1 stood at 0%; in the test on PKN1, 31%; with PKN2 it was 4%; in the test with PLK1, 25%; in the test with PLK2, 62%; in the test on PLK3, 95.9%. For the same compound, the “%Inh” value in the test with PLK4 came to 96.8%; in the test with PRKCD, 0%; with PRKCE it was 28%; with PRKCH it was 0%; with PRKCI, 26%; with PRKCQ, 0%. Also, the “%Inh” value is given as 86% in the test on PRKD1; 97.6% with PRKD2; 100% with PRKD3; 0% in the test on PRKG1; 4% in the test with PRKG2; 92.2% in the test with PRKR. In addition, the “%Inh” value with PRKX was 0%; in the test on PRP4, 95%.

On to `COc1ccc(Nc2ncc(C#N)c(Nc3ccccc3C(N)=O)n2)cc1N1CCN(C)CC1.Cl` [GSK1558669], for which the “%Inh” value in the test with PKMYT1 came to 41%; with PKN1, 83%; in the test with PKN2, 78%; in the test with PLK1, 100%; in the test with PLK2, 100%; in the test on PLK3, 100%. The “%Inh” value in the test on PLK4 was found to be 99.8%; in the test with PRKCD it was 94%; in the test on PRKCE, 94.4%; in the test on PRKCH, 86%; with PRKCI it was 96.6%; with PRKCQ it was 96.5%. The “%Inh” value in the test on PRKD1 was 93.1%; with PRKD2, 89%; with PRKD3, 99%; in the test with PRKG1 it was 76%; in the test with PRKG2 it was 54%; in the test on PRKR it was 87%. For the same compound, the “%Inh” value with PRKX came out at 52%; in the test with PRP4, 79%.

In the case of `CN(C1=C(c2ccccc2)C(=O)NC1=O)c1ccccc1` [SB-334860], the “%Inh” value in the test with PKMYT1 was 8%; in the test on PKN1, 20%; with PKN2, 0%; with PLK1, 3%; in the test with PLK2, 2%; in the test with PLK3 it was 0%. Also, the “%Inh” value in the test with PLK4 turned out to be 21%; in the test with PRKCD, 0%; in the test on PRKCE, 22%; in the test on PRKCH it was 6%; in the test on PRKCI it was 33%; in the test on PRKCQ, 7%. The “%Inh” value in the test with PRKD1 is recorded as 0%; with PRKD2, 14%; in the test with PRKD3 it was 25%; in the test on PRKG1, 0%; in the test on PRKG2, 16%; with PRKR, 17%. In addition, the figures for the “%Inh” value in the test with PRKX and in the test on PRP4 were 2% and 0%, respectively.

As to `CN(C(=O)c1ccc(-c2cc(-c3c[nH]nc3-c3ccccn3)ccn2)cc1)C1CCOCC1` [GW810083], the “%Inh” value is 4% in the test with PKMYT1; 0% with PKN1; 0% with PKN2; 0% with PLK1; 0% in the test on PLK2; 0% with PLK3. Moreover, the “%Inh” value is given as 2% with PLK4; 24% in the test with PRKCD; 4% with PRKCE; 0% in the test with PRKCH; 18% with PRKCI; 0% in the test with PRKCQ. Moreover, the “%Inh” value in the test with PRKD1 is given as 10%; with PRKD2 it was 0%; in the test on PRKD3, 0%; in the test with PRKG1 it was 0%; in the test with PRKG2, 10%; in the test on PRKR, 0%. Besides, the “%Inh” value with PRKX and in the test on PRP4 was 0% throughout.

Take `O=c1cc(N2CCOCC2)nc2n(Cc3cccc4ccccc34)ccn12` [GSK2333389]: the “%Inh” value in the test on PKMYT1 is reported as 4%; in the test on PKN1 it was 15%; in the test on PKN2 it was 0%; in the test on PLK1, 0%; in the test with PLK2, 0%; in the test on PLK3, 0%. The “%Inh” value amounted to 0% in the test on PLK4; 0% with PRKCD; 0% in the test with PRKCE; 0% in the test with PRKCH; 7% in the test with PRKCI; 0% in the test with PRKCQ. Besides, the “%Inh” value with PRKD1 came to 0%; with PRKD2, 0%; with PRKD3, 23%; in the test on PRKG1, 10%; with PRKG2, 0%; with PRKR, 0%. In addition, the “%Inh” value is listed as 26% with PRKX and 2% in the test on PRP4.

Turning to `Nc1nc(-c2ccc3c(N)n[nH]c3c2)cc(N2CCCC2)n1` [GSK2227430], the “%Inh” value in the test with PKMYT1 is listed as 0%; in the test on PKN1, 10%; in the test with PKN2 it was 0%; with PLK1 it was 0%; with PLK2, 0%; in the test on PLK3 it was 0%. The “%Inh” value in the test on PLK4 stood at 0%; in the test with PRKCD, 0%; in the test on PRKCE, 0%; with PRKCH, 5%; in the test with PRKCI, 0%; in the test on PRKCQ, 18%. The “%Inh” value was 0% with PRKD1; 0% in the test with PRKD2; 13% in the test with PRKD3; 0% in the test with PRKG1; 75% in the test with PRKG2; 0% in the test with PRKR. Moreover, the “%Inh” value in the test on PRKX is listed as 1%; in the test with PRP4 it was 46%.

For `COc1cc(Nc2nccc(N3CCC(NC(=O)c4cccc(NC(C)=O)c4)C3)n2)cc(OC)c1OC` (centres unmarked) [GSK1379754], the “%Inh” value in the test on PKMYT1 is given as 0%; in the test with PKN1 it was 0%; with PKN2 it was 0%; in the test on PLK1 it was 0%; with PLK2, 0%; in the test on PLK3 it was 3%. Besides, the “%Inh” value stood at 75% in the test with PLK4; 8% in the test on PRKCD; 0% with PRKCE; 2% in the test on PRKCH; 0% in the test with PRKCI; 24% in the test on PRKCQ. The “%Inh” value in the test on PRKD1 is on record as 0%; in the test with PRKD2, 0%; in the test on PRKD3, 0%; with PRKG1 it was 15%; with PRKG2 it was 0%; with PRKR it was 0%. Also, the results for the “%Inh” value in the test with PRKX and in the test with PRP4 were 27% and 20%, respectively.
